Columns and labels:
Conditions in all cases: Compound Concentration (nM):1000
JNK1 = test system: T1, JNK1
T1 construct: gene MAPK8

JNK2 = test system: T2, JNK2
T2 construct: gene MAPK9

JNK3 = test system: T3, JNK3
T3 construct: gene MAPK10

KIT(A829P) = test system: KIT(A829P)
KIT(D816H) = test system: KIT(D816H)
KIT(D816V) = test system: KIT(D816V)
KIT(L576P) = test system: KIT(L576P)
KIT(V559D) = test system: KIT(V559D)
KIT(V559D,T670I) = test system: KIT(V559D,T670I)
KIT(V559D,V654A) = test system: KIT(V559D,V654A)
KIT-autoinhibited = test system: KIT-autoinhibited
KIT = test system: KIT
LATS1 = test system: LATS1
LATS2 = test system: LATS2
LCK = test system: LCK
LIMK1 = test system: LIMK1
LIMK2 = test system: LIMK2
LKB1 = test system: T4, LKB1
T4 construct: gene STK11

LOK = test system: T5, LOK
T5 construct: gene STK10

LRRK2(G2019S) = test system: LRRK2(G2019S)
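Note: KINOMEscan scanMAX binding as percent activity remaining versus control; lower means stronger binding.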

SMILES	Percent Control (JNK1) [%]	Percent Control (JNK2) [%]	Percent Control (JNK3) [%]	Percent Control (KIT(A829P)) [%]	Percent Control (KIT(D816H)) [%]	Percent Control (KIT(D816V)) [%]	Percent Control (KIT(L576P)) [%]	Percent Control (KIT(V559D)) [%]	Percent Control (KIT(V559D,T670I)) [%]	Percent Control (KIT(V559D,V654A)) [%]	Percent Control (KIT-autoinhibited) [%]	Percent Control (KIT) [%]	Percent Control (LATS1) [%]	Percent Control (LATS2) [%]	Percent Control (LCK) [%]	Percent Control (LIMK1) [%]	Percent Control (LIMK2) [%]	Percent Control (LKB1) [%]	Percent Control (LOK) [%]	Percent Control (LRRK2(G2019S)) [%]
Cl.O=C(Nc1ccc(Oc2ccc3[nH]c(NC(=O)c4ccco4)nc3c2)cc1)Nc1cc(C(F)(F)F)ccc1F [GW683134A]	85	86	100	15	96	48	0	0	2.3	10	83	0.4	100	97	6.3	76	84	87	0.1	66
COc1ccc2c(-c3ccnc(Nc4cccc(OC(F)(F)F)c4)n3)cnn2n1 [GW810372X]	22	60	41	83	77	87	88	88	86	100	81	86	100	91	100	94	100	100	100	86
Nc1ncnc2occ(-c3ccc(NC(=O)Nc4cc(C(F)(F)F)ccc4F)cc3)c12 [GW770249X]	99	9.2	100	7.5	32	14	0	0	0.5	7.5	31	0	100	91	25	100	94	83	0.4	81
Cl.O=S1CCN(Cc2ccc(-c3ccc4ncnc(Nc5ccc(OCc6ccccc6)c(F)c5)c4c3)o2)CC1 [GW576924A]	100	100	100	100	100	100	100	100	94	100	100	100	100	100	100	100	100	100	100	100
COc1cc(C=NNc2ncnc3c2cnn3-c2ccccc2)ccc1O [GW513184X]	99	94	82	100	84	40	17	35	65	74	100	42	90	100	34	100	100	69	100	100
COc1ccc(COc2ccc(Cc3cnc(N)nc3N)cc2OC)cc1 [GW632580X]	85	93	94	100	68	96	93	96	100	100	91	95	100	100	87	79	91	100	88	95
NS(=O)(=O)c1ccc(N/N=C2\C(=O)Nc3ccc(Cl)cc32)cc1 [GW280670X]	84	100	100	100	100	100	67	81	100	58	42	90	100	98	96	100	100	100	100	70
C[C@@H](Oc1cc(-n2cnc3ccc(OC4CCN(C)CC4)cc32)sc1C(N)=O)c1ccccc1Cl [GSK579289A]	82	98	96	49	1.7	48	31	30	41	95	81	32	100	65	82	100	100	100	3.3	75
O=C(Nc1n[nH]c2nc(-c3ccc(O)cc3)c(Br)cc12)C1CC1 [SB-725317]	35	85	80	100	100	94	56	71	100	96	86	84	100	94	83	100	100	100	95	96
Cl.O=C(Nc1ccc(Oc2ccc3[nH]c(NC(=O)c4ccccc4)nc3c2)cc1)Nc1cc(C(F)(F)F)ccc1F [GW709042A]	85	99	100	20	84	79	2.9	0.8	4.9	20	86	1.4	98	85	50	95	93	100	1	68
CCc1ccc(Oc2nccc(-c3c(-c4ccc(F)cc4)ncn3C3CCNCC3)n2)cc1 [SB-242719]	65	15	17	94	73	100	85	95	94	74	100	83	100	70	74	75	100	84	97	83
CCn1c(-c2nonc2N)nc2c(C#CC(C)(C)O)nc(OCCNC)cc21.Cl [GSK949675]	97	100	96	98	22	13	100	100	100	100	100	100	65	11	100	100	100	70	100	100
COc1cccc(-c2c[nH]c3c(N/N=C/c4ccncc4)ncnc23)c1 [GW814408X]	99	97	90	27	12	9.8	2.1	1.7	12	33	38	5	100	89	7.5	100	84	88	100	89
COc1cc2ncnc(Nc3ccc4c(cnn4Cc4ccccc4)c3)c2cc1OC.Cl [GW282449A]	100	100	100	100	100	100	100	98	100	93	100	100	100	100	23	95	100	100	13	100
CCS(=O)(=O)c1ccc(OC)c(Nc2ncc(-c3cccc(F)c3)o2)c1 [GW621970X]	69	92	94	63	51	39	3	4.8	35	90	14	13	94	100	25	100	100	100	100	100
COc1cc(C)c(N(C)C(=O)CN(C)C)cc1Nc1nc(Nc2cccc(F)c2C(N)=O)c2cc[nH]c2n1 [GSK2219385]	88	74	83	100	60	81	100	100	100	93	100	100	100	80	100	100	96	83	100	8.8
CC(C)COC(=O)c1ccc2c(c1)/C(=C/Nc1ccc(S(N)(=O)=O)cc1)C(=O)N2 [GW416981X]	44	65	71	53	20	22	57	100	100	100	85	100	100	91	100	100	100	100	100	36
COc1cc(N2CCN(C(C)C)CC2)ccc1Nc1nc(Nc2ccc(F)cc2C(=O)NC[C@@H](O)CO)c2cc[nH]c2n1 [GSK1392956A]	0	0.1	0.1	88	57	100	100	100	96	98	100	100	100	95	100	92	75	81	100	5.4
CCS(=O)(=O)c1ccc(OC)c(Nc2ncc(-c3cccc(OC)c3)o2)c1 [GW580509X]	76	89	95	83	52	42	0	2.3	66	79	20	9.1	100	100	46	100	100	100	100	100
NS(=O)(=O)c1ccc(N/N=C2\C(=O)Nc3ccc(-c4cnco4)cc32)cc1 [GW276655]	87	83	83	79	69	100	55	58	100	100	81	58	56	65	89	60	67	100	92	17

Source: publication PMC7826789 (International Journal of Molecular Sciences, 2021)
